molecular target: Alpha-bungarotoxin (Bungarus multicinctus) (UniProt P60615); test: compounds binding labelled alpha-BTX control protein – biochemical, small-molecule microarray, Alexa647 label, 635/667 nm fluorescence, artefact control for SMM control protein annotation, profiling panel (AID 1117); conditions: alpha-BTX-A647 binding fluorescence, higher = more signal
Sequence (P60615 whole entry, looked up): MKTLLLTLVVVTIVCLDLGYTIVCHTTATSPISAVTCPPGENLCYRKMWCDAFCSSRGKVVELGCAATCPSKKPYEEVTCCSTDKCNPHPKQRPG

SMILES	composite z-score
COCCOC(=O)N1C(=O)[C@@]2(c3cc(C#CCC(C(=O)OC)C(=O)OC)ccc31)[C@H](C(=O)N1CCN(c3ncccn3)CC1)[C@H]1C(=O)O[C@H](c3ccccc3)[C@H](c3ccccc3)N1[C@@H]2c1ccc(OCCO)cc1	0.536
Cc1cc(C)c(C(O)C2C=CC3C(=O)N(c4ccccc4)C(=O)C3N2Nc2ccc(C#N)cc2)c(C)c1 (stereo not drawn)	1.79
Cc1ccc(S[C@]2(C(=O)NC3CC3)CC(=O)N(C3CCCCC3)[C@@H]2c2ccc(CO)cc2I)cc1	0.874
CC(C)CNC(=O)[C@@]1(c2ccc([N+](=O)[O-])cc2)CC(=O)N(CC23CC4CC(CC(C4)C2)C3)[C@@H]1c1ccc(CO)cc1I	0.504
CC(C)c1ccc(NN2C(C(O)c3c(F)cccc3Cl)C=CC3C(=O)N(c4ccccc4)C(=O)C32)cc1 (stereo not drawn)	1.81
COCCOC(=O)N1C(=O)[C@@]2(c3cc(C#CCNC(N)=O)ccc31)[C@H](c1ccc(O)cc1)N1[C@H](c3ccccc3)[C@H](c3ccccc3)OC(=O)[C@H]1[C@@H]2C(=O)Nc1nc2ccccc2s1	1.1
[N-]=[N+]=Nc1ccccc1[C@H]1OC(c2ccc(OCCCO)cc2)=N[C@@]1(CCS(=O)(=O)c1ccccc1)C(=O)O	0.582
CC=CC(O)C1C=CC2C(=O)N(c3ccccc3)C(=O)C2N1Nc1ccc(C(C)C)cc1 (stereo not drawn)	1.78
COc1cccc(C(=O)O[C@H]2CC[C@]3(C)C4=C(CCC3C2(C)C)[C@]2(C)CC[C@H]([C@H](C)CCCC(C)C)[C@@]2(C)CC4)c1 (stereo partly drawn)	0.3
CC(=O)NCCCC[C@@H]1NC(=O)[C@H]2C[C@@H](C(=O)NCCCCCC[N+](C)(C)C)[C@@H](c3cccc(OCCO)c3)N2C1=O	2.04
CC(C)c1ccc(NN2C(C(O)c3cccc(O)c3)C=CC3C(=O)N(c4ccccc4)C(=O)C32)cc1 (stereo not drawn)	1.31
O=C(CS)NCCCCCCNC(=O)[C@H]1C[C@H]2C(=O)N3CCC[C@H]3C(=O)N2[C@H]1c1cccc(OCCO)c1	0.383
C=C(C(=O)CC[C@H](OC(C)=O)c1ccc(OCCO)cc1)C(C)C	1.05

Source: PubChem BioAssay
